Eight compounds from PubChem BioAssay (NCI) can be followed below.

Assay in all cases: NCI-60 one-dose screen, 48 h (100 = growth as untreated, 0 = no growth, -100 = all killed)
Common to all, as to conditions: 10 µM unless noted

The subject of experiment [1] is SK-MEL-2 melanoma.
Experiment [2] concerns EKVX NSCLC.
The subject of experiment [3] is SN12C renal.
Experiment [4] deals with UO-31 renal.
The subject of experiment [5] is TK-10 renal.
The subject of experiment [6] is ACHN renal.
Experiment [7] deals with A498 renal.
Experiment [8] has as its system CCRF-CEM leukemia.
Experiment [9] relates to MOLT-4 leukemia.
Experiment [10] relates to SR leukemia.
Experiment [11] deals with RPMI-8226 leukemia.
Experiment [12] relates to OVCAR-8 ovarian.
Experiment [13] relates to OVCAR-5 ovarian.
Experiment [14] concerns OVCAR-4 ovarian.
The test system of experiment [15] is SK-OV-3 ovarian.
Experiment [16] concerns IGROV1 ovarian.
The subject of experiment [17] is OVCAR-3 ovarian.
Experiment [18] deals with NCI/ADR-RES ovarian.
Experiment [19] has as its system HS 578T breast.

The panel holds about 83,000 compounds, 20% with a hit somewhere; the sample as a whole holds those more often.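 Treatment: one concentration, 48 hours, 96-well format. Scoring: percent growth, with anything below 10 considered active.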 Unmarked numbers belong to inactive results. Active and inactive are the calls of the source.

As to `Cc1cc2nc(-c3c(N)ncc(C#N)c3-c3ccc(Cl)cc3)[nH]c2cc1C`, the growth is 59.9% in experiment [1]; 63.7% in [2]; 76.5% in [3]; 77.8% in [4]; 41.5% in experiment [5]; 67.7% in [6]. Further, the growth is 44.1% in experiment [7]; 54.5% in [8]; 73.3% in experiment [9]; 49.4% in [10]; 56% in experiment [11]; 38.4% in [12]. The growth in experiment [13] is 83.2%; in experiment [14], 56.1%; in experiment [15], 75.9%; in experiment [16], 46%; in [17], 21.8%; in experiment [18] it was 53.9%.
With `O=C(Cn1c2ccccc2c2ccncc21)N/N=C/c1cc(O)c(O)c(O)c1`, the growth in experiment [1] was 98.9%; in [2], 109%; in experiment [3], 104%; in experiment [4], 98.6%; in experiment [5] it was 107%; in experiment [6], 108%. The growth was 97.5% in experiment [7]; 112% in experiment [8]; 88.4% in experiment [9]; 106% in [10]; 100% in [11]; 103% in experiment [12]. Further, the growth in experiment [13] was 111%; in experiment [14] it was 110%; in experiment [15] it was 99.4%; in experiment [16], 107%; in experiment [17], 106%; in [19] it was 105%. Also, the growth in experiment [18] was 103%.
Turning to `COc1ccc(-c2coc3c(CO)c(O)ccc3c2=O)cc1`, the growth in experiment [1] was 19.2%; in experiment [2], 72.1%; in [3] it was 10.1%; in experiment [4], 24.3%; in experiment [5], 75.2%; in experiment [6], 20.8%. Besides, the growth is 68.6% in [7]; 45.2% in experiment [8]; 91.3% in experiment [9]; 25.5% in experiment [10]; 36.6% in experiment [11]; 73.6% in [12]. The growth in experiment [13] is 102%; in experiment [14], 75.6%; in experiment [15], 84.7%; in experiment [16] it was 61.2%; in experiment [17], 9.94% (active); in [19], 57.2%. Besides, the growth in experiment [18] was 86.3%.
As to `FC(F)(F)c1cn(CCN2CCOCC2)c2ncnc(Cl)c12`, the growth was 41.3% in experiment [1]; 92.6% in [2]; 71.2% in experiment [3]; -85.5% (active) in [4]; 113% in experiment [5]; 64.7% in experiment [6]. Moreover, the growth in experiment [7] is 105%; in experiment [8] it was 12.3%; in experiment [9] it was 40.4%; in [10], -40.3% (active); in experiment [11], 99%; in experiment [12] it was 18.7%. In addition, the growth in experiment [13] was 106%; in experiment [14], 82.4%; in [15], 101%; in experiment [16], 13.4%; in experiment [17] it was 63.3%; in [19], 81.9%. Also, in experiment [18], the growth is 92.8%.
On to `C=C1C(=O)O[C@H]2[C@H]1CC/C(COC(=O)c1ccc(C#N)cc1)=C\CC[C@@]1(C)O[C@@H]21`, for which the growth in [1] was 37.9%; in [2] it was 16%; in experiment [3], 17.4%; in experiment [4], -1.25% (active); in experiment [5], 40.2%; in experiment [6], 0.811% (active). Also, the growth in experiment [7] is 99.7%; in experiment [8], -25.8% (active); in experiment [9], -29.3% (active); in experiment [10], -10% (active); in experiment [11] it was -35.8% (active); in experiment [12], 1.03% (active). Besides, the growth was 34.5% in [13]; 35.9% in [14]; 106% in [15]; 7.59% (active) in [16]; -10.7% (active) in experiment [17]; 70% in [19]. Further, in experiment [18], the growth was 54.5%.
For the compound `CC1=C2C(=C[C@@](C)(CO)[C@@H]2OC(=O)N(C)CCN(C)C(=O)OC(C)(C)C)C(=O)[C@](C)(O)C12CC2`, the growth in experiment [1] is 71.4%; in experiment [2], 78.5%; in experiment [3], 73%; in [4] it was -60.4% (active); in [5], 68.1%; in experiment [6] it was -52.5% (active). In addition, the growth is 97% in experiment [7]; 74.6% in experiment [8]; 89.7% in experiment [9]; 50.6% in [10]; 48% in [11]; 36.6% in experiment [12]. In addition, the growth was 19.2% in experiment [13]; 43.8% in [14]; 35.3% in experiment [15]; 9.25% (active) in [16]; 3.63% (active) in experiment [17]; 93.9% in experiment [19]. Besides, the growth in experiment [18] is 10.7%.
For `CCNC(=O)Oc1ccc(/C(=C(/CC)Cc2ccccc2)c2ccc(OCCN3CCOCC3)cc2)cc1`, the growth in [1] is 66.2%; in experiment [2], 38.6%; in experiment [3], 67.7%; in [4], 23%; in experiment [5], 76.2%; in [6], 59.8%. The growth in [7] is 76.9%; in experiment [8] it was 61.7%; in experiment [9], 10.1%; in [10], 29.2%; in experiment [11] it was 16%; in [12] it was 57.8%. For the same compound, the growth was 94.8% in experiment [13]; 45.9% in experiment [14]; 75.5% in experiment [15]; 59.4% in experiment [16]; 50.8% in experiment [17]; 62.5% in [19]. Further, the growth in experiment [18] is 49.4%.
In the case of `O=C(c1ccccc1)[C@H]1[C@@H]2CCCN2[C@]2(C(=O)Nc3ccc(F)cc32)[C@]12C(=O)Nc1ccccc12`, the growth in experiment [1] is 83.1%; in [2], 70.8%; in [3], 92%; in experiment [4], 85.4%; in experiment [5] it was 113%; in [6], 88.6%. Moreover, the growth is 89.7% in [7]; 76.8% in experiment [8]; 59.5% in experiment [9]; 85.2% in experiment [10]; 71.2% in [11]; 88.8% in [12]. For the same compound, the growth in experiment [13] is 91.7%; in experiment [14], 81.6%; in [15], 83.8%; in experiment [16], 81.3%; in experiment [17], 83.7%; in [19] it was 96.1%. The growth in experiment [18] was 96.7%.
